High-throughput results: PubChem, National Center for Advancing Translational Sciences (NCATS)
TDP1 cell noCPT: qHTS for Inhibitors of human tyrosyl-DNA phosphodiesterase 1 (TDP1): qHTS in cells in absence of CPT; AID 686978, 2013; 420,000 tested, 15% active; DT40 Tdp1-/- hTDP1 cells, no CPT, ATP luminescence, 48 h; Potency, µM (top dose mostly 46.2 µM), for inactives: top-dose activity change, negative = growth inhibition, most hits filed as inhibitors; also: nearly all actives have a fitted effect of over 55% in size
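Compound effects on proliferation are scored in DT40 Tdp1-/-;hTDP1 cells in the absence of CPT. ATP levels (CellTiter-Glo luminescence) are recorded after a ≥48 hr, 37 °C incubation.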
HT1080 IDH1KD tx: HT-1080 IDH1 knockdown cell toxicity (counter line); HT-1080 IDH1 knockdown viability, ATP luminescence, 48 h; Potency, µM (doses to about 46.1 µM), inactives show top-dose activity, negative = toxicity, usual class: cytotoxic; 360,000 tested, 2% active;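 also: 0% = DMSO wells and -100% = cell-free medium wells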
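Cytotoxicity counter-line: IDH1KD HT-1080, 48 h, CellTiter-Glo. Curves classed by r2, magnitude and activity.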
TDP1 cell CPT: growth inhibition of DT40 Tdp1-/-;hTDP1 cells with camptothecin (screen for TDP1 inhibitors). chicken DT40 Tdp1-/-;hTDP1 cells + 20 nM CPT, ATP luminescence, 48 h. Potency, µM (doses to about 46.2 µM), inactives show top-dose activity change, negative = growth inhibition, actives largely listed as inhibitors. 420,000 tested, 12% active. AID 686979; also: nearly all actives have a fitted effect of over 55% in size
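Chicken DT40 Tdp1-/- cells stably complemented with human TDP1 were seeded at 400 cells/well in medium containing 20 nM camptothecin, exposed to pin-transferred compounds, and grown at 37 °C for at least 48 hr. Viability was read as ATP luminescence.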
KB-V1 cytotox: kills drug-selected multidrug resistant KB-V1 cells. Potency, µM (titrated, usually from 46.1 µM), usual class: cytotoxic. 400,000 tested, 3.4% active. KB-V1 MDR cells viability, CellTiter-Glo, 72 h; also: nearly all actives have a fitted effect of over 60% in size
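Cytotoxicity toward P-gp-expressing KB-V1 cells was determined as loss of CellTiter-Glo luminescence after 72 h at 37 degrees C. Compounds were tested in quantitative HTS format across a concentration range, with curves fitted to normalized data.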
KB-3-1 cytotox: kills parental KB-3-1 adenocarcinoma cells; Potency, µM (top dose mostly 46.1 µM), usual class: cytotoxic; KB-3-1 viability, CellTiter-Glo ATP luminescence, 72 h; 400,000 tested, 1.4% active; AID 1347075; also: nearly all actives have a fitted effect of over 60% in size
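Multi-concentration cytotoxicity screen in KB-3-1 cells grown in DMEM lacking phenol red with 10% FBS. After 72 h at 37 °C with compound, ATP-dependent luminescence was recorded.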
HT1080-NT tox: kills 2HG-producing HT-1080-NT fibrosarcoma cells; HT-1080-NT fibrosarcoma viability, CellTiter-Glo ATP luminescence, 48 h; 360,000 tested, 1.6% active; Potency, µM (highest dose often 46.1 µM), without a hit: at the highest dose activity, negative = less viability, most hits filed as cytotoxic;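 also: NT is the 2HG producing partner of a matched IDH1 knockdown line; 0% = DMSO-treated cells and -100% = media-only wells without cells; nearly all actives have a fitted effect of over 55% in size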
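Toxicity toward the 2HG-producing NT line was scored as %Activity, normalised to DMSO and no-cell wells, from CellTiter-Glo luminescence after 48 hours' treatment.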
* hit, by the source's call; i = inactive; ? = inconclusive; . = no result given; [ ] = dose if it differs, or a comment. Compounds with a hit are over-represented: about 19% of the library has one in this group of screens. Calls follow the shape of the dose curve; as a rule, active = well fitted curve in the direction sought with a large enough effect; inconclusive = small, poorly fitted or top-dose-only effect, or another doubt; inactive = no such curve, though single readings can be large; an effect the other way counts as inactive or inconclusive. Unless noted, % is scaled to controls: 0 for no effect and ±100 for the full control effect; potency is read from the fitted curve at half-maximal effect.

SMILES	TDP1 cell noCPT	HT1080 IDH1KD tx	TDP1 cell CPT	KB-V1 cytotox	KB-3-1 cytotox	HT1080-NT tox
CC(C)(C)C(=O)[C@@H]1[C@@H]2C(=O)N(c3ccc4c(c3)OCCO4)C(=O)[C@@H]2C2c3ccccc3C=CN21 (stereo partly drawn)	23µM*	2%	?	i	i	-1%
COc1cc(S(=O)(=O)N(CCc2ccccc2)Cc2cccs2)ccc1-n1cnnn1	-21%	0%[9.24 µM]	-22%	i	i	5%
COC(=O)[C@]12CCCCC=C1N(Cc1ccco1)C(=O)[C@H](CC(=O)NCc1cccc(C(F)(F)F)c1)C2	?	-11%	?	i	i	-5%
O=C(NCC(c1ccc2c(c1)OCO2)N1CCOCC1)c1cccc(Cl)c1 (stereo not drawn)	?	.	?	?	i	.
COc1cc(OC)cc(C(=O)NNC(=O)c2ccc3ccccc3n2)c1	5.2µM*	21µM*	5.2µM*	?	?	?
CCCCN(CC)C(=O)CCNS(=O)(=O)c1ccc2c(c1)c(=O)n(C)c(=O)n2C	-28%	.	-12%	i	i	.
Cc1ccc(C)c(N2CCN(S(=O)(=O)c3cc(-c4cc(C)no4)ccc3C)CC2)c1	16µM*	.	?	i	i	.
N#CC1=C(SCC(=O)Nc2ccccc2)NC(=O)CC1c1ccco1 (stereo not drawn)	18µM*	?	7.3µM*	15µM*	?	14µM*
CCOC(=O)c1c(C)[nH]c(C)c1S(=O)(=O)N1CCC(C(=O)Nc2ccccc2CC)CC1	?	.	?	?	i	.
Cc1ccc(C(=O)Nc2cccc(C(F)(F)F)c2)cc1Nc1cnccn1	16µM*	0%	23µM*	i	i	-1%
Cc1ccc(S(=O)(=O)N2CCCCC2)cc1NC(=O)c1ccc2c(c1)OCO2	?	-3%	?	?	i	-1%
CCCN=C1N(CC)C[C@@H]2[C@@H]3C(=O)N(C)C(=O)[C@@H]3[C@](CC)(C(=O)OC)N12	-3%	3%	0%	i	i	5%
Cc1cccc(N2CCN(C(=O)Cn3ncc4c3-c3ccccc3OC4)CC2)c1C	16µM*	.	18µM*	i	i	.
CCOC(=O)C1=C[C@@H](C(C)C)N(S(=O)(=O)c2ccc(C)cc2)[C@H]1c1ccc(C(C)C)cc1	18µM*	-18%	?	i	i	3%
COc1ccccc1CNC(=O)C12CC3CC(CC(C3)C1)C2	?	-22%	?	?	i	-3%
Cc1ccccc1OCC(=O)Nc1cc(C)c(O)c(-c2nc3ccccc3o2)c1	?	.	10µM*	i	i	.
Cc1ccc(S(=O)(=O)C2(C(=O)Nc3ccc(C)c(Cl)c3)CC2)cc1	?	.	-22%	i	i	.
Cc1ccc(SCCC(=O)Nc2ccccc2Br)cc1	-9%	10%	7%	i	i	13%
Oc1ccc(Br)cc1-c1cc(-c2ccc(Cl)cc2)n[nH]1	?	23µM*	21µM*	10µM*	18µM*	23µM*
CCOC(=O)C(/C=C(\C#N)C(=O)OCC)=C(/N)N1CCN(c2ccc(Cl)cc2)CC1	16µM*	-10%	-15%	i	?	-3%
O=C(Cc1ccccc1)N/N=C/c1ccccc1OCc1ccc(Cl)cc1	?	-20%	?	i	i	-5%
CCN(CC)CCNC(=O)c1ccc(NC(=O)c2cc(S(=O)(=O)N3CCCCC3)ccc2N2CCOCC2)cc1	-16%	7%	-17%	?	i	9%
CC(C)c1nc2ccc(C(=O)NCCCN3CCN(c4ccccc4F)CC3)cc2o1	?	.	?	i	i	.
Cc1ccc(NC(=O)CSc2nccn2Cc2ccccc2)cc1C	21µM*	-17%	?	i	i	-4%
O=S(=O)(Nc1cc(F)ccc1F)c1ccc2[nH]c3c(c2c1)CCCC3	?	.	?	i	i	.
SMILES	TDP1 cell noCPT	HT1080 IDH1KD tx	TDP1 cell CPT	KB-V1 cytotox	KB-3-1 cytotox	HT1080-NT tox
CCn1c(=O)c2sccc2n2c(CCC(=O)Nc3cc(C)cc(C)c3)nnc12	-3%	.	-1%	?	i	.
Cc1ccc(Cn2c(SCC(=O)Nc3cc(C)on3)nc3ccccc3c2=O)cc1	?	3%	?	?	i	?
CCCCN(C)C(=O)c1ccc(Nc2nc(C(N)COCc3ccccc3)cs2)nc1 (stereo not drawn)	15µM*	?	12µM*	i	i	?
Cn1cc(-c2cc3n(n2)CCC(=O)N3CC(=O)O)c2ccccc21	-1%	.	-6%	.	.	.
COc1ccccc1N1CCN(c2nnc(-c3ccc(F)cc3)c3ccccc23)CC1	21µM*	17%	?	i	?	15%
Cc1ccccc1Nc1nnc(SCC2CCCCO2)s1 (stereo not drawn)	18µM*	1%	?	i	i	-2%
Cc1cc(C)n2c(Nc3ccc4c(c3)OCCO4)c(C(C)C)nc2n1	5.8µM*	18%	8.2µM*	?	i	15%
CCOC(=O)N1CCN(c2c(F)cc3[nH]c(=S)[nH]c3c2Br)CC1	18µM*	?	?	8.2µM*	?	16µM*
COc1ccc(C(=O)NCCc2ccccc2)cc1OC	9%	-4%	-10%	i	i	-7%
C/C(N)=C(/C#N)C(=O)CSc1nc2ccccc2c(=O)n1Cc1ccc(F)cc1	?	-18%	?	i	i	2%
CCc1ccc(N(C(C)=O)c2nc(CCl)cs2)cc1	10µM*	-8%	-10%	i	i	-2%
COc1ccc(CCN(Cc2cccs2)S(=O)(=O)c2ccc(-n3cnnn3)cc2)cc1OC	?	?	12µM*	?	i	-17%
Cc1cccc(C)c1NC(=S)N/N=C/c1c(Cl)cccc1Cl	21µM*	12%	?	i	i	8%
Cc1ccc(Cn2nnc3c(=O)n(Cc4cccc(C)c4)cnc32)cc1	?	-1%	-9%	?	i	10%
COc1ccc(OC)c(CNC(=O)CCCn2ccc3cc(S(=O)(=O)N4CCCC4)ccc32)c1	?	-19%	15µM*	?	?	-8%
